# Source: PubChem BioAssay (NCATS)
# Values joined by “and” are separate entries in the source; they are usually repeats but may differ in a detail not shown here. Equal entries are not always repeated. Inconclusive results are not listed. Where a call stands in place of a potency, no number is given. A number with no mark means an inactive call. Active and inactive are the calls of the source. Unless noted, the call rests on the fitted dose curve; in most records, active means well fitted curve in the direction sought with a large enough effect; inconclusive means small, poorly fitted or top-dose-only effect, or another doubt; inactive means no such curve, though single readings can be large; an effect the other way counts as inactive or inconclusive.
# How the values were obtained:
# [1] = S16 Schwann cell viability assay (CellTiter-Glo assay) (AID 624031);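 further: native untransfected S16 rat Schwann cells; series mostly up to about 58 µM; nearly all actives have a fitted effect of over 70% in size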
# Procedure, shortened: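 Counter-screen for cytotoxicity: parental S16 rat Schwann cells lacking the PMP22 reporters, treated 24 h with compound, viability from cellular ATP by CellTiter-Glo luminescence, normalized to DMSO (0%) and no-cell wells.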
# [2] = S16 Schwann cell PMP22 intronic element firefly luciferase assay (AID 624032); further: nearly all actives have a fitted effect of over 30% in size; further: potency means the concentration at half of the fitted maximal effect
# Procedure, shortened: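 Rat S16 Schwann cells stably carrying a PMP22 intronic element-driven Fluc reporter were seeded overnight, then exposed to compounds for 24 h at 37 °C. Luminescence was normalized to PTC124 (positive control) and DMSO (0% activity).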
# [3] = S16 Schwann cell PMP22 intronic element beta-lactamase assay (AID 624044; calls by dose curve; further: nearly all actives have a fitted effect of over 15% in size)
# Procedure, shortened: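 Rat S16 Schwann cells with beta-Lac driven by a PMP22 intronic element, compound-treated 24 h at 37 °C. LiveBLAzer FRET B/G read: 460 nm normalized to potassium clavulanate vs DMSO; 535 nm FRET as viability; concentration-effect curves classified.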
# [4] = target: Luciferin 4-monooxygenase (Photinus pyralis) (UniProt P08659); experiment: Biochemical firefly luciferase enzyme assay for NPC (AID 624030);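 further: purified P. pyralis luciferase at 10 nM with luciferin and ATP substrate; series mostly up to about 59 µM; nearly all actives have a fitted effect of over 70% in size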
# Luciferin 4-monooxygenase (Photinus pyralis), sequence (P08659 whole entry, looked up): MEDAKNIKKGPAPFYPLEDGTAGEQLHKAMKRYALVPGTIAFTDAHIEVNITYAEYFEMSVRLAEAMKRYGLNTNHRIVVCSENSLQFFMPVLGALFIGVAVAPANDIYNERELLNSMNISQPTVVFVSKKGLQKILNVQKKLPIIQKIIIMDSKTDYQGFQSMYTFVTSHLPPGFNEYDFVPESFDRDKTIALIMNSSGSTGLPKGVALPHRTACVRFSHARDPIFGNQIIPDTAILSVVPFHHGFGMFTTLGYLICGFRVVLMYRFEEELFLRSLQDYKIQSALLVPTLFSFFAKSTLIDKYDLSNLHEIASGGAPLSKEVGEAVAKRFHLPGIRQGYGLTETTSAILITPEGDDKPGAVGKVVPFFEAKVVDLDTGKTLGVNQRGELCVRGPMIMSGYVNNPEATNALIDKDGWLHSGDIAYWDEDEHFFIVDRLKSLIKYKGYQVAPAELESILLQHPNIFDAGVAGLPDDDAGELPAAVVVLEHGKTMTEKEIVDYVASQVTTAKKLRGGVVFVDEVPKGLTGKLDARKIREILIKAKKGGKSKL
# Procedure, shortened: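 Counter-screen for direct inhibition of the luciferase enzyme by approved-drug library compounds, run at 10 nM enzyme in 50 mM Tris acetate (final). Luminescence was read within 5 min of enzyme-buffer addition and normalized to PTC124 versus DMSO (0%).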
# [5] = target: Voltage-gated inwardly rectifying potassium channel KCNH2 (Homo sapiens) (UniProt Q12809); experiment: qHTS Assay for Small Molecule Inhibitors of the Human hERG Channel Activity (AID 588834);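 further: top concentration of the series differs between compounds; lower thallium flux fluorescence means stronger hERG block; nearly all actives have a fitted effect of over 50% in size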
# Voltage-gated inwardly rectifying potassium channel KCNH2 (Homo sapiens), sequence (Q12809 whole entry, looked up): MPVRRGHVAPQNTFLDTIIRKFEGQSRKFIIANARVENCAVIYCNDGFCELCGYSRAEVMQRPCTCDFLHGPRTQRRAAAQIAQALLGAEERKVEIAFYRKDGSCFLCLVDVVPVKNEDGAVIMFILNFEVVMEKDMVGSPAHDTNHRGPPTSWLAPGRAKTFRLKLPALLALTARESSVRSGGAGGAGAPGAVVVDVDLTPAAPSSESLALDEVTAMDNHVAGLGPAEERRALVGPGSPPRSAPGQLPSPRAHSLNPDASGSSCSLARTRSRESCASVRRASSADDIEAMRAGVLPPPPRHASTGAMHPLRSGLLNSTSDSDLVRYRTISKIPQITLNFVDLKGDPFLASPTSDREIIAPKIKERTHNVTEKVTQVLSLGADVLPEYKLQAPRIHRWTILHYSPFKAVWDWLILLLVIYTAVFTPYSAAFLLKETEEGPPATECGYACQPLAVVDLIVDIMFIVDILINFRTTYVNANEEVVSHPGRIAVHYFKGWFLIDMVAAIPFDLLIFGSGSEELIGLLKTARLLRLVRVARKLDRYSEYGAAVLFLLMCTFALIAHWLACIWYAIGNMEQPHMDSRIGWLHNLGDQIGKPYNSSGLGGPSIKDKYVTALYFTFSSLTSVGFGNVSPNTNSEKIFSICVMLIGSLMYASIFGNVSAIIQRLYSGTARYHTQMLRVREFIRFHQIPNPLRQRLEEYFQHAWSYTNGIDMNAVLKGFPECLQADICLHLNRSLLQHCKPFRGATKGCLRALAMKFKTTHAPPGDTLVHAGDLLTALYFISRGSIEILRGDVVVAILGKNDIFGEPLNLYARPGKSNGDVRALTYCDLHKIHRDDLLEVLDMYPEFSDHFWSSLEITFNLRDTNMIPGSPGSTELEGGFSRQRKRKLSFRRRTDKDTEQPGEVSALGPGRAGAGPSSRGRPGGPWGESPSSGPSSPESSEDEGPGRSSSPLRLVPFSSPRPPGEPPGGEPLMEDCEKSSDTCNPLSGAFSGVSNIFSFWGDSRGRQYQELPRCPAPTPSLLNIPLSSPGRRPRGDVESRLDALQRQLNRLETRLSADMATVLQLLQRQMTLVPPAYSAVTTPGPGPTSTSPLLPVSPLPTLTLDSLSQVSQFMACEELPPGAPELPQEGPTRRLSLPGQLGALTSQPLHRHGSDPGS
# Procedure, shortened: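 Measured: FluxOR fluorescence after thallium stimulation in U2OS cells transduced with hERG by baculovirus. Compounds pre-incubated around 10 min; medium Opti-MEM with 2% FCS. AC50 from Hill equation.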
# [6] = qHTS assay for small molecule agonists of the antioxidant response element (ARE) signaling pathway (AID 651741; active means well fitted activation curve with a large enough effect in the signal ratio; the % refers to the signal ratio; further: potency means the concentration at half of the fitted maximal effect)
# Procedure, shortened: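 ARE-bla HepG2 cells (beta-lactamase reporter under ARE control) were plated at 2,000 cells/well, preincubated 5 h at 37 C/5% CO2, then treated with DMSO-dissolved compounds for 16 h at 37 C; LiveBLAzer B/G FRET substrate added, fluorescence read after 2 h at room temperature.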
# [7] = qHTS assay for small molecule activators of the p53 signaling pathway (AID 651743; active means well fitted activation curve with a large enough effect in the signal ratio, not every such curve was filed as active; the % refers to the signal ratio; further: potency means the concentration at half of the fitted maximal effect); conditions: HCT-116 p53RE-bla, beta-lactamase FRET ratio, 16 h; activation: stronger effect = higher value
# Procedure, shortened: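 p53RE-bla HCT-116 cells with a stably integrated beta-lactamase reporter under p53 response elements were plated, rested 5 hours at 37 C/5% CO2, then exposed to compounds in DMSO for 16 hours at 37 C. LiveBLAzer B/G FRET substrate was read after 2 hours at room temperature.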
# [8] = qHTS assay for small molecule activators of the nuclear factor-kappa B (NF-kB) signaling pathway (AID 651749; active means well fitted activation curve with a large enough effect in the signal ratio; the % refers to the signal ratio; further: series mostly up to about 77 µM); conditions: NF-kB-bla ME-180 cells, beta-lactamase FRET ratio, 16 h; stronger effect = higher value
# Procedure, shortened: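 ME-180 cells stably carrying a beta-lactamase reporter under an NF-kB response element were exposed to compound or DMSO vehicle for 16 hr at 37C, 5% CO2. Pathway activation was read by FRET, since reporter expression disrupts FRET.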
# [9] = qHTS assay for small molecule disruptors of the mitochondrial membrane potential - 1 hr assay (AID 651754; calls by dose curve; further: potency means the concentration at half of the fitted maximal effect; nearly all actives have a fitted effect of over 35% in size)
# Procedure, shortened: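 HepG2 cells, attached overnight at 37C, were exposed to compound or DMSO vehicle for 1 hr at 37C, 5% CO2, then stained with Mito-MPS dye for 30 min. Red aggregate versus green monomer fluorescence reports membrane potential.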
# [10] = qHTS assay for small molecule disruptors of the mitochondrial membrane potential - 5 hr assay (AID 651755; calls by dose curve; further: potency means the concentration at half of the fitted maximal effect; nearly all actives have a fitted effect of over 40% in size)
# Procedure, shortened: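 HepG2 cells, attached overnight at 37C, were exposed to compound or DMSO for 5 hr at 37C, 5% CO2. Mito-MPS dye was then added for 30 min, and fluorescence read at 490/535 nm (monomers) and 540/590 nm (aggregates).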
compound,measurement,setting,value
CC1=C(C(=O)O)N2C(=O)[C@@H](NC(=O)[C@H](N)c3ccccc3)[C@H]2SC1,Potency,[1],inactive
same,Potency,[2],inactive
Cc1cc(-c2ccccc2)nnc1NCCN1CCOCC1,Potency,[1],inactive
same,Potency,[2],inactive
same,Potency,[3],inactive
CCC1Nc2cc(Cl)c(S(N)(=O)=O)cc2S(=O)(=O)N1 (stereo not drawn),Potency,[4],inactive
same,Potency,[2],inactive
Oc1c(Cl)cc(Cl)c(Cl)c1Cc1c(O)c(Cl)cc(Cl)c1Cl,Potency,[5],inactive
same,Potency,[1],inactive
same,Potency,[2],1.61 µM (active)
same,Potency,[6],6.86 µM (active)
same,Potency,[7],7.94 µM (active) and 12.6 µM (active)
same,activation,[8],-1.07%
same,Potency,[9],2.98 µM (active)
same,Potency,[10],3.35 µM (active)
Clc1cccc(C(c2ccc3nc[nH]c3c2)n2ccnc2)c1 (stereo not drawn),Potency,[4],inactive
same,Potency,[1],inactive
same,Potency,[2],inactive
same,Potency,[3],inactive
CNCCc1ccccn1,Potency,[4],inactive
same,Potency,[1],inactive
same,Potency,[2],inactive
CC(C)=CCOc1ccc(/C=C/C(=O)c2ccc(OCC=C(C)C)cc2OCC(=O)O)cc1,Potency,[5],inactive
same,Potency,[1],inactive
same,Potency,[3],inactive
CN1CCN(CCC(=O)N2c3ccccc3Sc3ccc(C(F)(F)F)cc32)CC1,Potency,[4],inactive
same,Potency,[2],inactive
same,Potency,[3],inactive
